Test results reported in publication PMC12864922, “TDP-43 directly inhibits mRNA accumulation in neurites through modulation of mRNA stability”.
Whole data set: some 9,900 sequences, median “r (bound/input frequency ratio)” near 0.7, cut for the highest 2% near 6.5. What follows is part of a selection rich in the highest values, with near analogues and random picks from the rest.

B1: ENSMUSG00000061578.1192|Ksr2 (ssRNA)
RNA: GGGAGUUCUACAGUCCGACGAUCGCUUCGAUAUCCGCAUGCUAUGUCUGCUUUUGUUUCUCCACCAUGCCCCCUGCCACCUCUUCUGACAGUGCUCAGAUUUAUCAGCCACCUGACCCACAGACCCAUAUGGACACACUAGAAAGCCCAUCCUAGGUCUUUCCAUGGUCUCUCACACCCCUGUCCCCGUCCCCUCCACCCCCCGGCAGCAUGCUUCACUCUAUGAAUGAGCCGCUGGGAUAUUGACAUGGAGAUGUGUUGAUGGAAAAAGCCUCCACACCCAACAUAACUCUCCAGAGAGAUACUCUUGCGGUCGCACUAGUGUGGAAUUCUCGGGUGUCAAGG
B2: ENSMUSG00000031028.410|Tub|118:122;252:256 (ssRNA)
RNA: GGGAGUUCUACAGUCCGACGAUCGCUUCGAUAUCCGCAUGCUAAGAUCCCUUACCCCUCAUCCCCUCUUCUUUUUGGUCCUUGGCUGGGUAGCAAAUUGGUGAGAAGAGCAGCCUAGUCUGUAAGAGUGCAGGGCAGCUGGAACCUUAGGCAGCUCCUCUCAUACCUACCGGCUCCACACCCUAACACUCUCCACCCUCUGCUCCAAACCAGUUCUUCUGCAGAGUGGUGAUGUUAGCUUCCCCAGCUCCUCUCCAAGUCUAGCUUUUUCUGUCCUUCUGGCUCCAAGGUGCUCACACACUGUCUCUUGCGGUCGCACUAGUGUGGAAUUCUCGGGUGUCAAGG
B3: ENSMUSG00000022095.49|Fam160b2 (ssRNA)
RNA: GGGAGUUCUACAGUCCGACGAUCGCUUCGAUAUCCGCAUGCUACCUUUUAGAGGAGCUAGAGGAUGGCCAGUGAGCGCCUAGAUGCUGCCCUGCAUGUGUUGCGUGACUAUCUCUGCUAUAUUGUGACCAGGGCCACAACAUGAGACAACUCCAGGGGCCAGGGAGAUGAACUGCUGUCUUUGAGGCUGGCUAAAAAAACAAUCCAGUCCAGAGAGAUGGGGAGGGGGGGAGCAAGAACCCUGUCUGUUACAUUAGGUAUCAUGGAAGCUGCUAAGACUCGGCAGGUUUCUCCGAGGCUUCACCUCUUGCGGUCGCACUAGUGUGGAAUUCUCGGGUGUCAAGG
B4: ENSMUSG00000029636.83|Wasf3|141:145 (ssRNA)
RNA: GGGAGUUCUACAGUCCGACGAUCGCUUCGAUAUCCGCAUGCUAACCAGUGGGUGAUACGUUUUCCUGUUUCUUCCCUUUGCAAAUUGAAUUCCAGGUAGAUAUGGUUGUAGAGGGGAAAGUUUAACAAAUCAGAAUGAAAUGUUUGUCUGUUUGCACACUGGGCCUGGUGGCCUCCAAGGAAAACACAACGAUCGUUUGCUUUCUCUAUCUUGGCGCUUGCAACCGAGAGCGGCCAUUUUUAUGAGGGGAGCCCUGUGGGUACUCAUGUGGAAAGUGCCCACUGACUUUGGCAGAUGGAGUUCCUCUUGCGGUCGCACUAGUGUGGAAUUCUCGGGUGUCAAGG

These binders were tested against TDP-43 (Homo sapiens, UniProt Q13148 1-414) (assay: RNA Bind-n-Seq with designed 260-mer pool; 25 mM Tris-HCl, 150 mM KCl, 3 mM MgCl2, BSA (printed 500 mg/mL), 20 units/mL SUPERase IN; pH not stated; 500 nM RNA pool, 1 h, 4 C; TDP-43 5, 50, 500 nM; high values mean tight binding). Conditions: protein: recombinant; tags: SBP (GST cleaved off with PreScission; pGEX-GST-SBP).
Chain of TDP-43 (Q13148 whole entry): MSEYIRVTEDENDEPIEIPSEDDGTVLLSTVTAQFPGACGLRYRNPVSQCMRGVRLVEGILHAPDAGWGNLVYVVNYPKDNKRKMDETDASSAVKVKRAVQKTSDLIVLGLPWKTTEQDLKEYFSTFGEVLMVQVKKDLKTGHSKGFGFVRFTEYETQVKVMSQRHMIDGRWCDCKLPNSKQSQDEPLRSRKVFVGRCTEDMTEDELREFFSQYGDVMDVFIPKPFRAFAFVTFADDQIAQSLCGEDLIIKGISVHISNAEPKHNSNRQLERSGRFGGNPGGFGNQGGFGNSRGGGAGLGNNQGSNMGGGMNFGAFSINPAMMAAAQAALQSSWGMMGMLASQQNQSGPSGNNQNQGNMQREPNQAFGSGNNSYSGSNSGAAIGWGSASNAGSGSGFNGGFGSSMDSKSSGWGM
Procedure, shortened: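 Binding (R) is the ratio of each oligo's mapped-read-normalized abundance in the bound fraction to its abundance in the input. To obtain it, SBP-tagged recombinant TDP-43 (5, 50 or 500 nM) on streptavidin beads was incubated with 500 nM of an in vitro-transcribed 260-nt 3′ UTR oligo pool for 1 h at 4 °C in 25 mM Tris-HCl, 150 mM KCl, 3 mM MgCl2, BSA and SUPERase IN. The RNA retained after washing was released with biotin, then reverse transcribed, amplified by PCR and sequenced.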
For B1, the binding signal was 1.3 R (bound/input frequency ratio).
For B2, the binding signal was 2.59 R (bound/input frequency ratio).
For B3, the binding signal was 1.16 R (bound/input frequency ratio).
For B4, the binding signal was 1.97 R (bound/input frequency ratio).
